From PubChem BioAssay (Tox21) come the findings set out here.

Several values for one entry are separate records, joined by “and”; a condition that tells them apart may be missing. Equal entries are not always repeated. Inconclusive results are not listed. Some structures have more than one record in an assay (separate samples or runs), and their calls can disagree. Activity calls are given as the source filed them. Calls follow the shape of the dose curve; as a rule, active = well fitted curve in the direction sought with a large enough effect in the repeat runs; inconclusive = weak or mixed curves; inactive = no such curve, though single readings can be large; an effect the other way counts as inactive or inconclusive.

Experiment [1] is described as follows: qHTS assay to identify small molecule antagonists of the glucocorticoid receptor (GR) signaling pathway - cell viability counter screen (AID 720693). Also: nearly all actives have a fitted effect of over 55% in size. The following applies: GR-bla HeLa viability, CellTiter-Glo luminescence, 18 h, with 5 nM dexamethasone present; series mostly up to 58.5 µM. Background: In qHTS, concentration-response curves come from the screen itself.

Experiment [2] is described as follows: qHTS assay for identifying genotoxic compounds that show differential cytotoxicity against isogenic chicken DT40 cell lines with known DNA damage response pathways - wild type cell line (AID 743012). Also: nearly all actives have a fitted effect of over 60% in size. Also: potency is read from the fitted curve at half-maximal effect. The following applies: DT40 wild type chicken cells viability, CellTiter-Glo, 40 h; series mostly up to 68.4 µM. Put shortly: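 Wild type DT40, 300 cells/well, ~0.5 h settle at 37 C/5% CO2; compounds in DMSO added by pintool; 40 h at 37 C/5% CO2; CellTiter-Glo, 30 min RT; luminescence.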

Experiment [3] is described as follows: qHTS assay for identifying genotoxic compounds that show differential cytotoxicity against isogenic chicken DT40 cell lines with known DNA damage response pathways - Rev3 mutant cell line (AID 743014). Also: nearly all actives have a fitted effect of over 55% in size. Also: potency is read from the fitted curve at half-maximal effect. The following applies: chicken DT40 Rev3-/- viability, CellTiter-Glo, 40 h; series mostly up to 68.4 µM.
Experiment [4] can be described thus: qHTS assay for identifying genotoxic compounds that show differential cytotoxicity against isogenic chicken DT40 cell lines with known DNA damage response pathways - Rad54/Ku70 mutant cell line (AID 743015). Also: nearly all actives have a fitted effect of over 60% in size. Also: potency is read from the fitted curve at half-maximal effect. The following applies: DT40 Rad54/Ku70 mutant viability, CellTiter-Glo, 40 h; series mostly up to 66.8 µM.
The nature of experiment [5]: qHTS assay to identify small molecule antagonists of the androgen receptor (AR) signaling pathway - cell viability counter screen (AID 743033; also: nearly all actives have a fitted effect of over 45% in size). The following applies: AR-bla HEK293 viability, CellTiter-Glo luminescence, 16 h; series mostly up to 58.5 µM.
A short description of experiment [6]: qHTS assay to identify small molecule antagonists of the androgen receptor (AR) signaling pathway using the MDA cell line - cell viability counter screen (AID 743041; also: nearly all actives have a fitted effect of over 45% in size; also: potency is read from the fitted curve at half-maximal effect). The following applies: MDA-kb2 viability, CellTiter-Fluor, 16 h, cells co-treated with R1881 androgen agonist; series mostly up to 70.3 µM. In short, it runs like this: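 Cells were plated at 3,000 per well and left 5 h. Compounds in DMSO were then pinned in, followed by R1881. After 16 h at 37C, CellTiter-Fluor fluorescence gave viability.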

As for `C=Cc1ccc(C)cc1`, the result in experiment [1] and in experiment [5] was inactive. Also, the Potency entry in experiment [2], in experiment [3], in experiment [4] and in experiment [6] was “inactive” throughout.
Consider `NC(=S)NNC(N)=S`, for which the compound was called inactive in experiment [1] and in experiment [5]. Moreover, the Potency result in experiment [2], in experiment [3], in experiment [4] and in experiment [6] was “inactive” each time.
Regarding `C=C(C)CNCC`, the result in experiment [1] and in experiment [5] was inactive. Besides, the Potency entry in experiment [2], in experiment [3], in experiment [4] and in experiment [6] was “inactive” in each case.
As for `O=C(O)c1ccccc1C(=O)O`, the compound was classed as inactive in experiment [1] and in experiment [5]. The Potency result in experiment [2], in experiment [3], in experiment [4] and in experiment [6] was “inactive” each time.
Consider `C=C(C)C(=O)OCC(C)C`, for which the result in experiment [1] and in experiment [5] was inactive. The Potency result in experiment [2], in experiment [3], in experiment [4] and in experiment [6] was “inactive” in each case.
For `CC1(C)NC(=O)NC1=O`, the result in experiment [1] and in experiment [5] was inactive. Besides, the Potency result in experiment [2], in experiment [3], in experiment [4] and in experiment [6] was “inactive” each time.
Turning to `CC(=O)CCC=C(C)C`, the compound was classed as inactive in experiment [1] and in experiment [5]. Moreover, the Potency entry in experiment [2], in experiment [3], in experiment [4] and in experiment [6] was “inactive” in each case.
For `Cc1ccc2ncccc2c1`, the compound was called inactive in experiment [1] and in experiment [5]. The Potency entry in experiment [2], in experiment [3], in experiment [4] and in experiment [6] was “inactive” in each case.
On to `CC(=O)OC1CC(C)OC(C)O1` (stereo not drawn), for which the compound was classed as inactive in experiment [1] and in experiment [5]. Also, the Potency result in experiment [2], in experiment [3], in experiment [4] and in experiment [6] was “inactive” each time.
For `COc1ccc(N)c(C)c1`, the compound was called inactive in experiment [1] and in experiment [5]. Further, the Potency result in experiment [2], in experiment [3], in experiment [4] and in experiment [6] was “inactive” throughout.
With `O=S(=O)(O)c1ccc(N=Nc2c(O)ccc3cc(S(=O)(=O)O)ccc23)cc1`, the result in experiment [1] and in experiment [5] was inactive. Besides, the Potency entry in experiment [2], in experiment [3] and in experiment [4] was “inactive” each time. For the same compound, in experiment [6], the Potency was 30.8 µM (active) and 27.3 µM (active).
`C=CC(=O)OCCC(=O)O`: the compound was called inactive in experiment [1] and in experiment [5]. Besides, the Potency result in experiment [2], in experiment [3], in experiment [4] and in experiment [6] was “inactive” each time.
For `CCCCCCCO`, the call in experiment [1] and in experiment [5] was inactive. Further, the Potency entry in experiment [2], in experiment [3], in experiment [4] and in experiment [6] was “inactive” throughout.
`COc1ccc(OC)cc1`: the compound was classed as inactive in experiment [1] and in experiment [5]. In addition, the Potency entry in experiment [2], in experiment [3], in experiment [4] and in experiment [6] was “inactive” in each case.
Regarding `COCCOC(=O)c1ccccc1C(=O)OCCOC`, the outcome in experiment [1] and in experiment [5] was inactive. Besides, the Potency entry in experiment [2], in experiment [3], in experiment [4] and in experiment [6] was “inactive” each time.
Take `C=C(C)[C@H]1CC=C(C)C(=O)C1`: the compound was classed as inactive in experiment [1] and in experiment [5]. Besides, the Potency result in experiment [2], in experiment [3], in experiment [4] and in experiment [6] was “inactive” throughout.
Regarding `CC(C)=CCl`, the compound was called inactive in experiment [1] and in experiment [5]. Also, the Potency entry in experiment [2], in experiment [4] and in experiment [6] was “inactive” each time. Moreover, the Potency in experiment [3] is 34.8 µM (active) and inactive.
`C=CCc1ccc(OC)c(OC)c1`: the compound was called inactive in experiment [1] and in experiment [5]. Also, the Potency result in experiment [2], in experiment [3], in experiment [4] and in experiment [6] was “inactive” in each case.
Turning to `CC(C)c1cccc(C(C)C)c1`, the call in experiment [1] and in experiment [5] was inactive. Besides, the Potency entry in experiment [2], in experiment [3], in experiment [4] and in experiment [6] was “inactive” each time.
On to `O=C(O)c1ccc(S(=O)(=O)N(Cl)Cl)cc1`, for which the outcome in experiment [1] and in experiment [5] was inactive. Also, the Potency result in experiment [2] and in experiment [6] was “inactive” throughout. In addition, the Potency in experiment [3] was 43.5 µM (active); in experiment [4], “inactive and 24.5 µM (active)”.
For the compound `CCCCOC(=O)c1ccc(N)cc1`, the outcome in experiment [1] and in experiment [5] was inactive. The Potency result was “inactive and 13.5 µM (active)” in experiment [2]; 9.44 µM (active) and 13.5 µM (active) in experiment [3]; 7.5 µM (active) and 7.59 µM (active) in experiment [4]. In addition, in experiment [6], the Potency entry was “inactive”.
Turning to `C=CCCCCCCCCC(=O)O`, the outcome in experiment [1] and in experiment [5] was inactive. The Potency result in experiment [2], in experiment [3], in experiment [4] and in experiment [6] was “inactive” in each case.
With `CC(C)CCCCCCCOC(=O)CCCCC(=O)OCCCCCCCC(C)C`, the compound was classed as inactive in experiment [1] and in experiment [5]. Further, the Potency result in experiment [2], in experiment [4] and in experiment [6] was “inactive” throughout. In addition, the Potency result in experiment [3] was “inactive and 38.6 µM (active)”.
For `NCCN1CCNCC1`, the call in experiment [1] and in experiment [5] was inactive. The Potency entry in experiment [2], in experiment [3], in experiment [4] and in experiment [6] was “inactive” in each case.
As for `COc1ccc([N+](=O)[O-])cc1N`, the call in experiment [1] and in experiment [5] was inactive. For the same compound, the Potency result in experiment [2], in experiment [3] and in experiment [6] was “inactive” throughout. Besides, in experiment [4], the Potency entry is “inactive and 54.5 µM (active)”.
For `CCCCCCO`, the compound was classed as inactive in experiment [1] and in experiment [5]. Moreover, the Potency entry in experiment [2], in experiment [3], in experiment [4] and in experiment [6] was “inactive” each time.
For `CCCCCCCC=O`, the outcome in experiment [1] and in experiment [5] was inactive. Also, the Potency entry in experiment [2], in experiment [3], in experiment [4] and in experiment [6] was “inactive” in each case.
As to `O=C1CCCC1`, the call in experiment [1] and in experiment [5] was inactive. For the same compound, the Potency entry in experiment [2], in experiment [3], in experiment [4] and in experiment [6] was “inactive” each time.
Consider `O=C1c2ccccc2CCc2ccccc21`, for which the outcome in experiment [1] and in experiment [5] was inactive. In addition, in experiment [6], the Potency result is “inactive”.
`CCCCCCCCCCCCCCCC(=O)OC(C)C`: the outcome in experiment [1] and in experiment [5] was inactive. In addition, the Potency entry in experiment [2], in experiment [3], in experiment [4] and in experiment [6] was “inactive” each time.
Turning to `N#Cc1ccccc1`, the call in experiment [1] and in experiment [5] was inactive. Besides, the Potency result in experiment [2], in experiment [3], in experiment [4] and in experiment [6] was “inactive” throughout.
